Measurements taken from PubChem BioAssay (NCATS).
Where “and” joins values, the source holds several entries; their conditions need not be identical. Equal entries are not always repeated. Inconclusive results are not listed. The source holds several records for some structures; these can differ, active in one and inactive in another. Calls of active or inactive are those of the source. The call rests on the fitted dose curve; in most records, active means well fitted inhibition curve with a large enough effect; inconclusive means small, poorly fitted or top-dose-only effect; inactive means flat fitted curve, though single readings scatter.

Legend:
PAD = experiment: qHTS profiling for inhibitors of Plasmodium falciparum proliferation (AID 504749);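 further: 0% = DMSO vehicle and full inhibition = artemisinin control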; conditions: P. falciparum in erythrocytes, SYBR Green DNA, 72 h; series mostly up to 28.7 µM
In short: (§1)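 Readout was DNA-dye fluorescence from lysed cultures, ex 485/em 535 nm. Parasitized red cells had grown 72 h with compound; data scaled between 0.29 uM artemisinin and DMSO wells and corrected using vehicle-only plates.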

PC15 = experiment: as above; conditions: P. falciparum in erythrocytes, SYBR Green DNA, 72 h; series mostly up to 28.7 µM
In short: as §1

PC26 = experiment: as above; conditions: P. falciparum in erythrocytes, SYBR Green DNA, 72 h; series mostly up to 28.7 µM
In short: as §1

PC49 = experiment: as above; conditions: P. falciparum in erythrocytes, SYBR Green DNA, 72 h; series mostly up to 28.7 µM
In short: as §1

SC27B = experiment: as above; conditions: P. falciparum in erythrocytes, SYBR Green DNA, 72 h; series mostly up to 28.7 µM
In short: as §1

TAB109 = experiment: as above; conditions: P. falciparum in erythrocytes, SYBR Green DNA, 72 h; series mostly up to 28.7 µM
In short: as §1

TAB113 = experiment: as above; conditions: P. falciparum in erythrocytes, SYBR Green DNA, 72 h; series mostly up to 28.7 µM
In short: as §1

TAB165 = experiment: as above; conditions: P. falciparum in erythrocytes, SYBR Green DNA, 72 h; series mostly up to 28.7 µM
In short: as §1

W2 = experiment: as above; conditions: P. falciparum in erythrocytes, SYBR Green DNA, 72 h; series mostly up to 28.7 µM
In short: as §1

CRL-7250 = normal cell line; experiment: Cytotoxic Profiling of Annotated Libraries Using Quantitative High-Throughput Screening (AID 1296008); conditions: Five cell lines viability, CellTiter-Glo ATP luminescence, 48-72 h; max response: stronger effect = lower value; further: potency means the concentration at half of the fitted maximal effect; on max response: on the % scale 0 is the no-effect control and ±100 the full control effect
In short: (§2)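 Cells exposed to compounds for 48 or 72 hr at 37 degrees Celsius. Viability read as ATP-coupled luminescence with CellTiter-Glo after 10 min at room temperature.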

HEK293 = experiment: as above; conditions: Five cell lines viability, CellTiter-Glo ATP luminescence, 48-72 h; max response: stronger effect = lower value
In short: as §2

HaCat [1] = experiment: as above; conditions: Five cell lines viability, CellTiter-Glo ATP luminescence, 48-72 h; max response: stronger effect = lower value
In short: as §2

KB-3-1 = experiment: as above; conditions: Five cell lines viability, CellTiter-Glo ATP luminescence, 48-72 h; max response: stronger effect = lower value
In short: as §2

NIH3T3 = experiment: as above; conditions: Five cell lines viability, CellTiter-Glo ATP luminescence, 48-72 h; max response: stronger effect = lower value
In short: as §2

HACAT [2] = experiment: qHTS assay to identify novel small-molecules to repurpose for Merkel cell carcinoma treatment (AID 1296009); conditions: MCC and control cell lines, CellTiter-Glo viability, 72 h; at 44.8 µM (top of the series) unless noted; further: potency means the concentration at half of the fitted maximal effect
In short: (§3)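 Cells were incubated with compound for 72 hr at 37 degree celsius before CellTiter-Glo addition. Luminescence was normalized with no-cell wells as full cytotoxicity and DMSO as baseline.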

HEK293T = experiment: as above; conditions: MCC and control cell lines, CellTiter-Glo viability, 72 h; at 44.8 µM (top of the series)
In short: as §3

MCC-13 = experiment: as above; conditions: MCC and control cell lines, CellTiter-Glo viability, 72 h; series mostly up to 46 µM
In short: as §3

MCC-26 = experiment: as above; conditions: MCC and control cell lines, CellTiter-Glo viability, 72 h; series mostly up to 46 µM
In short: as §3

MKL-1 = experiment: as above; conditions: MCC and control cell lines, CellTiter-Glo viability, 72 h; series mostly up to 46 µM
In short: as §3

MKL-2 = experiment: as above; conditions: MCC and control cell lines, CellTiter-Glo viability, 72 h; series mostly up to 46 µM
In short: as §3
Further: nearly all actives have a fitted effect of over 60% in size.

CCN(CC)CCNC(=O)c1ccc(N)cc1
inactive: outcome (PAD) | outcome (PC15) | Potency (PC26) | outcome (PC49) | Potency (SC27B) | outcome (TAB109) | Potency (TAB113) | Potency (TAB165) | Potency (W2) | outcome (CRL-7250) | outcome (HEK293) | max response (HaCat [1]) 0.0096% | outcome (HaCat [1]) inactive; activator | max response (KB-3-1) -16.7% | outcome (KB-3-1) | outcome (NIH3T3) | outcome (HACAT [2]) inactive; activator | outcome (HEK293T) | Potency (MCC-13) | Potency (MCC-26) | Potency (MKL-1) | Potency (MKL-2)

O=C(O)Cc1cccc2ccccc12
inactive: outcome (PAD) | outcome (PC15) | Potency (PC26) | outcome (PC49) | Potency (SC27B) | outcome (TAB109) | Potency (TAB113) | Potency (TAB165) | Potency (W2) | outcome (CRL-7250) | max response (HEK293) 0.788% and 3.55% | max response (HaCat [1]) -10.3% | outcome (HaCat [1]) | max response (KB-3-1) 13.8% and -7.33% | max response (NIH3T3) -0.562% and 0.69% | outcome (HACAT [2]) | Potency (MCC-13) | Potency (MKL-1) | Potency (MKL-2)

COc1ncc(-c2ccc3nccc(-c4ccnnc4)c3c2)cc1NS(=O)(=O)c1ccc(F)cc1F
active: Potency (HEK293) 20.6 nM | Potency (HaCat [1]) 6.5 nM | Potency (KB-3-1) 590 nM and 103 nM | Potency (NIH3T3) 3.7 nM | Potency (MCC-13) 833 nM | Potency (MKL-1) 1480 nM | Potency (MKL-2) 105 nM
inactive: max response (CRL-7250) -92.9% | max response (HEK293) -126% | max response (HaCat [1]) -157%

COc1ccccc1N1CCN(CCCNc2cc(=O)n(C)c(=O)n2C)CC1
inactive: outcome (PAD) | outcome (PC15) | Potency (PC26) | outcome (PC49) | Potency (SC27B) | outcome (TAB109) | Potency (TAB113) | Potency (TAB165) | Potency (W2) | max response (CRL-7250) -0.41% | outcome (CRL-7250) | outcome (HEK293) | outcome (HaCat [1]) | max response (KB-3-1) 10% and -5.34% and -7.87% | outcome (NIH3T3) | outcome (HACAT [2]) | outcome (HEK293T) | Potency (MCC-13) | Potency (MCC-26) | Potency (MKL-1) | Potency (MKL-2)

CCOC(=O)C1=C(N)Oc2ccc(Br)cc2C1C(C#N)C(=O)OCC (centres undefined)
inactive: max response (CRL-7250) 2.39% and -0.818% and 2% | max response (HEK293) -11.5% and -3.28% | outcome (HEK293) | max response (HaCat [1]) -16.4% | outcome (HaCat [1]) | max response (KB-3-1) -1.43% | outcome (KB-3-1) | max response (NIH3T3) 0.0498% and 4.88% | outcome (NIH3T3) | outcome (HACAT [2]) | outcome (HEK293T) | Potency (MCC-13) | Potency (MCC-26) | Potency (MKL-1) | Potency (MKL-2)

CC(=O)CCCCn1c(=O)c2c(ncn2C)n(C)c1=O
inactive: outcome (PAD) | outcome (PC15) | Potency (PC26) | outcome (PC49) | Potency (SC27B) | outcome (TAB109) | Potency (TAB113) | Potency (TAB165) | Potency (W2) | max response (CRL-7250) -2.71% and -0.425% | max response (HEK293) -3.31% | outcome (HEK293) | max response (HaCat [1]) -9.06% | outcome (HaCat [1]) | max response (KB-3-1) -13.9% | outcome (KB-3-1) | max response (NIH3T3) 4.69% and 0.479% | outcome (HACAT [2]) | outcome (HEK293T) | Potency (MCC-13) | Potency (MKL-1) | Potency (MKL-2)

CC(C)[C@H](CO)Nc1nc(Nc2ccc(C(=O)O)c(Cl)c2)c2ncn(C(C)C)c2n1
inactive: outcome (CRL-7250) | max response (HEK293) 1.29% | max response (HaCat [1]) 4.58% | outcome (HaCat [1]) | outcome (KB-3-1) | max response (NIH3T3) -1.87% | outcome (NIH3T3) | outcome (HACAT [2]) | Potency (MCC-13)

Cc1c(NC(=O)c2ccc(C(C)(C)C)cc2)cccc1-c1cn(C)c(=O)c(Nc2ccc(C(=O)N3CCOCC3)cc2)n1
active: Potency (HEK293) 11800 nM
inactive: max response (CRL-7250) 2.1% | outcome (CRL-7250) | max response (HaCat [1]) -8.79% | max response (KB-3-1) 3.17% and -18.9% | max response (NIH3T3) -19.5% and -5.9% | Potency (MCC-13) | Potency (MCC-26) | Potency (MKL-1) | Potency (MKL-2)

CNC(=O)c1ccc2cc(C3(O)CCn4cncc43)ccc2c1 (centres undefined)
inactive: max response (CRL-7250) -2.53% and -8.91% | max response (HEK293) -5.04% and 1.96% | max response (HaCat [1]) 0.87% | outcome (HaCat [1]) | max response (KB-3-1) -2.71% | outcome (KB-3-1) | max response (NIH3T3) 3.68% and 1.07% | outcome (HACAT [2]) | Potency (MCC-13) | Potency (MCC-26) | Potency (MKL-1) | Potency (MKL-2)

Clc1ccc(Cn2c(CN3CCCC3)nc3ccccc32)cc1
inactive: outcome (PAD) | outcome (PC15) | outcome (PC49) | Potency (SC27B) | outcome (TAB109) | Potency (TAB113) | Potency (TAB165) | max response (CRL-7250) -0.466% | outcome (CRL-7250) | max response (HEK293) -18% | max response (HaCat [1]) -16.9% | outcome (HaCat [1]) | max response (KB-3-1) 4.33% and 5.03% | max response (NIH3T3) 3.2% and 1.49% | outcome (HACAT [2]) inactive [at 17.4 µM] | Potency (MCC-13) | Potency (MCC-26) | Potency (MKL-1)

O=C(CCN1CCN(C(=O)OCc2cc(Cl)cc(Cl)c2)CC1)c1ccc2[nH]c(=O)oc2c1
inactive: max response (CRL-7250) -14.6% | outcome (CRL-7250) | max response (HEK293) -21.4% | max response (HaCat [1]) -8.98% and -29.3% | max response (KB-3-1) -3.38% and 0.622% | max response (NIH3T3) 1.12% and -60.6% | Potency (MCC-13) | Potency (MCC-26) | Potency (MKL-1) | Potency (MKL-2)
active: Potency (HEK293) 9200 nM
